Source: PubChem (The Scripps Research Institute Molecular Screening Center)
In the library only some 3.5% were active in any assay of this set; here they are far more common.
GPR151 ag = activators of human GPR151, primary screen, cell-based, PathHunter beta-arrestin, luminescence. AID 1508602, 2020. 650,000 tested, 1% active. PathHunter beta-arrestin GPR151 cells. activation, % at 11.2 µM. G-protein coupled receptor 151 (Homo sapiens), Q8TDV0; in the data active = activation above about 4.9%
MITF primary = MITF inhibitors, primary screen, biochemical, AlphaScreen, human; AlphaScreen MITF homodimerization, bead proximity signal; 650,000 tested, 0.91% active; inhibition, % at 2.6 µM; in the data active = inhibition above about 50%
TEAD-YAP inh = TEAD-YAP interaction inhibition, primary screen, TEAD-YAP interaction inhibitor project, luminescence, HEK-TIYL cells; TEAD-Gal4/YAP UAS-luciferase luminescence; inhibition, % at 9.12 µM; 640,000 tested, 1.4% active; in the data active = inhibition above about 32%
FBW7 activator = FBW7 E3 ligase activators, primary screen, biochemical, AlphaScreen, human; AlphaScreen FBW7–phospho-cyclin E peptide binding, activator screen; normalized activity (activation), % at 26.1 µM; 650,000 tested, 0.13% active; AID 1259310, 2017; in the data active = normalized activity above about 1.9%;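 note: purified mutant Fbw7 with reduced substrate affinity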
Target sequence (Q969H0 whole entry, looked up): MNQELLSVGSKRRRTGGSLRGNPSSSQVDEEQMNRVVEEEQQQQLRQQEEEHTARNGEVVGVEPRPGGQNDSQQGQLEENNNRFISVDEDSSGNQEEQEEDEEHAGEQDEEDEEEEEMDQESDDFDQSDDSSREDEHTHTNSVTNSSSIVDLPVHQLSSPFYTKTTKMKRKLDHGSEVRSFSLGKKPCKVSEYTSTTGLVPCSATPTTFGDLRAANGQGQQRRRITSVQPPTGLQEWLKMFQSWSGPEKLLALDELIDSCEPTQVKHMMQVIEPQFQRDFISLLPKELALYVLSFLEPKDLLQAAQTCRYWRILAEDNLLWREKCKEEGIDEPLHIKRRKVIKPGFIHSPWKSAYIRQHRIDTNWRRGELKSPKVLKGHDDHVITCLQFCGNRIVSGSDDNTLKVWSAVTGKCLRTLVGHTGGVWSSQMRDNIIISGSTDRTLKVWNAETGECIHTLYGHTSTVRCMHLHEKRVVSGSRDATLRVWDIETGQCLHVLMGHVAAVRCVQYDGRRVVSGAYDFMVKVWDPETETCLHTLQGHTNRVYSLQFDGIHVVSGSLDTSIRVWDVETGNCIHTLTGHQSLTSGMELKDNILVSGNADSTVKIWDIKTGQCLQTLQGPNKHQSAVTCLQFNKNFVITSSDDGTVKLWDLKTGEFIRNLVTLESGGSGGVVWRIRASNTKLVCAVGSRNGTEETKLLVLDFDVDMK
GPR151 conf act = GPR151 activators, triplicate retest, confirmation, cell-based, PathHunter beta-arrestin, luminescence | GPR151 PathHunter beta-arrestin cells, 90 min; % of EA-reagent control over plate median | 6,700 tested, under 10 active | activation, % at 11.2 µM | AID 1508609, 2020 | shares compounds with GPR151 ag;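 active = mean percent activation across replicates above the confirmation screen cutoff of 4.91%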
GPR119 counter = GPR119 activators in beta-arrestin cells, counter-screen for GPR151 activator project, cell-based, PathHunter beta-arrestin, luminescence, triplicate | 6,700 tested, 0.3% active | activation, % at 11.2 µM | 90 min; 0 = compound-well median, 100 = enzyme-acceptor control | shares compounds with GPR151 ag;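 active = mean percent activation in the counterscreen above 29.09%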;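 note: counterscreen on off-target GPR119 to flag nonselective hits from the GPR151 activator screen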
Large screens that a line does not name were inactive (follow-up assays come after a bar, where shown); ! = not confirmed by another sample.

COc1ccc(CC(=O)N2CCN(c3cccc(C)c3C)CC2)cc1	none
CCN(CC)S(=O)(=O)c1ccc(C(=O)Nc2nnc(-c3ccc(OC)cc3)o2)cc1	GPR151 ag 5.3 | GPR151 conf act inactive | GPR119 counter inactive
Cc1cccc(NC(=O)Nc2cnn(-c3cccc(C(=O)Nc4ccnc(C)c4)c3)c2)c1	GPR151 ag 6.6 | GPR151 conf act inactive | GPR119 counter inactive
CCOC(=O)C1CCC(CN(CC(C)C)S(=O)(=O)c2ccc([N+](=O)[O-])cc2)CC1 (stereo not given)	none
Cc1ccc2oc(-c3ccc(C(=O)Nc4ccc(NC(=O)C(C)(C)C)cc4)cc3)nc2c1	none
COc1ccc(CCc2nc(-c3nonc3N)no2)cc1	none
COc1cc([N+](=O)[O-])ccc1NC(=S)N1CCN(c2ccc(C(C)=O)cc2)CC1	GPR151 ag 7.3 | GPR151 conf act inactive | GPR119 counter inactive
Cc1ccc(Cn2c(SCC(=O)C(C)(C)C)nc3ccsc3c2=O)cc1	GPR151 ag 5.0 | GPR151 conf act inactive | GPR119 counter inactive
C/C(=N\O)c1oc2ccc3c(C)cc(=O)oc3c2c1C	none
COc1ccccc1C(=O)N/N=C(\C)CC(=O)Nc1ccccc1Br	GPR151 ag 7.6 | GPR151 conf act inactive | GPR119 counter inactive
COc1ccc(/C(C)=N/NC(=O)c2ccccc2[N+](=O)[O-])c(OC)c1	none
CC(C)Oc1cc(S(=O)(=O)N2CCCCC2)ccc1N	GPR151 ag 9.9 | GPR151 conf act inactive | GPR119 counter inactive
CCOC(=O)C1(CCCc2ccccc2)CCN(C(=O)Cc2csc(C)n2)CC1	none
CC(=O)N1CCc2cc(Br)cc(S(=O)(=O)Nc3noc4ccccc34)c21	GPR151 ag 19 | GPR151 conf act inactive | GPR119 counter inactive
CN1CCOCCOCCOCCOCCOCC1	GPR151 ag 6.3 | GPR151 conf act inactive | GPR119 counter inactive
CCn1c2ccccc2c2cc(CN3CCN(C(=O)c4ccc(OC)cc4)CC3)ccc21	none
Cc1cc(Nc2ccc(N3CCOCC3)cc2)nc(NCc2cccnc2)n1	GPR151 ag 5.4 | GPR151 conf act inactive | GPR119 counter inactive
O=C1CS/C(=N/N=C/c2ccccc2)N1	none
CCCCOC(=O)C1=C(C)Nc2nnnn2C1c1cccc(Br)c1 (stereo not given)	none
CCOc1ccc(CSc2n[nH]c(CC)n2)cc1	none
N#Cc1ccc(-c2nc3cnccn3c2NCc2ccc3c(c2)OCO3)cc1	none
COc1ccc(Nc2ncnc3c2cnn3-c2ccc(Cl)cc2)cc1Cl	GPR151 ag 11 | GPR151 conf act inactive | GPR119 counter inactive
N#Cc1ccc(/C=N/NC(=S)NCc2ccccc2)cc1	none
Cc1nn(-c2ccccc2)c2sc(C(=O)NCc3cccnc3)cc12	none
O=C(NCCN1CCOCC1)c1cccc(C(=O)NCCN2CCOCC2)c1	none
COc1ccc(-c2noc(CCC(=O)Nc3ccccc3)n2)cc1	none
O=C(c1ccc(S(=O)(=O)Cc2cccc(F)c2)c([N+](=O)[O-])c1)N1CCc2ccccc2C1	none
O=[N+]([O-])c1cc(CN2CCN(c3cccc(C(F)(F)F)c3)CC2)c(O)c2ncccc12	none
COC(=O)c1ccc(CNc2ccccc2F)cc1	none
Clc1ccc(Cn2ncc3c(N4CCCC4)ncnc32)cc1	GPR151 ag 8.4 | GPR151 conf act inactive | GPR119 counter inactive
C=CCN1C(=O)/C(=C/c2ccc(Cl)cc2)C(=O)NC1=S	GPR151 ag 16 | GPR151 conf act inactive | GPR119 counter inactive
COc1ccc(NC(=O)CCCCCN2C(=O)c3cccc([N+](=O)[O-])c3C2=O)c(OC)c1	GPR151 ag 7.9 | GPR151 conf act inactive | GPR119 counter inactive
Cc1ncc(CO)c2cc(-c3nnc(Nc4ccccc4F)s3)c(=O)oc12	GPR151 ag 5.8 | GPR151 conf act inactive | GPR119 counter inactive
C/C(=N\Nc1ccc(S(N)(=O)=O)cc1[N+](=O)[O-])c1ccc2ccccc2c1O	none
CNCCCC1c2ccccc2C=Cc2ccccc21	GPR151 ag 10! | GPR151 conf act inactive | GPR119 counter inactive
Cc1ccc(NC(=O)c2cc3c(=O)n4ccccc4nc3n2C)cc1F	GPR151 ag 5.6 | GPR151 conf act inactive | GPR119 counter inactive
O=C1CC(NCCC2=CCCCC2)C(=O)N1c1ccc(Br)cc1 (stereo not given)	none
O=C(NCc1ccccc1Br)c1ccco1	GPR151 ag 6.1 | GPR151 conf act inactive | GPR119 counter inactive
CCC(C)NC(=O)CSc1ncccc1C(=O)O (stereo not given)	GPR151 ag 5.1 | GPR151 conf act inactive | GPR119 counter inactive
COc1ccccc1-n1nc(C(=O)Nc2ccc(Cl)cn2)c2ccccc2c1=O	GPR151 ag 7.6 | GPR151 conf act inactive | GPR119 counter inactive
O=C(NCc1ccc2c(c1)OCO2)c1ccc(N2CCC(NC3CCOCC3)CC2)cc1	none
Cn1c(=O)c2[nH]c(-c3ccc4ccccc4n3)nc2n(C)c1=O	none
O=C(O)C1CSC(c2ccccc2F)N1 (stereo not given)	GPR151 ag 5.3 | GPR151 conf act inactive | GPR119 counter inactive
CCCN(CCC)C(=O)CSc1nc2n[nH]c(C)c2c(=N)n1-c1cccc(C)c1	none
Clc1ccc(Nc2ncnc3c2cnn3-c2ccccc2)cc1	none
O=C1NCCN(Cc2ccc(F)cc2)C1CC(=O)N(Cc1ccccc1)CC1CC1 (stereo not given)	none
NC(=O)C1CCCc2c1[nH]c1c(C(=O)O)cccc21 (stereo not given)	GPR151 ag 6.1 | GPR151 conf act inactive | GPR119 counter inactive
CC1Cc2ccccc2N1C(=O)Nc1ccc(F)cc1 (stereo not given)	GPR151 ag 5.5 | GPR151 conf act inactive | GPR119 counter inactive
COc1ccc(CNC(=O)c2c(C)nc3c(C)cccn23)cc1OC	GPR151 ag 5.1 | GPR151 conf act inactive | GPR119 counter inactive
Cc1cccc(NC2=NCC(=O)N2c2ccccc2)c1C	none
COc1ccc(/C=C/C(=O)Nc2sc3c(c2C(=O)NCc2cccnc2)CCCC3)cc1	GPR151 ag 6.7 | GPR151 conf act inactive | GPR119 counter inactive
Brc1c(OCc2nc(-c3cccnc3)no2)ccc2ccccc12	GPR151 ag 7.1 | GPR151 conf act inactive | GPR119 counter inactive
COc1ccccc1CNC(=O)c1cnn2c(C)c(Cc3ccc(C)cc3)c(C)nc12	GPR151 ag 5.6 | GPR151 conf act inactive | GPR119 counter inactive
c1ccc(Cn2cc(-c3ncoc3-c3ccnc(Nc4ccc(N5CCOCC5)cc4)c3)cn2)cc1	GPR151 ag 6.0, TEAD-YAP inh 45.3 | GPR151 conf act inactive | GPR119 counter inactive
